# This is a sample that favours compounds with a hit; in the whole collection about 4.8% have one here.
# ssDAF12 agonist – activates DAF-12 receptor from parasite S. stercoralis | HEK293 ssDAF-12/GRIP1 lit1-tk-luc reporter, luminescence; % of 3 µM dafachronic acid response | activation, % at 6.8 µM | actives 1% (n = 370,000);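 active = activation above the mean over all tested compounds plus 3 SD, cut at about 0.9% in these data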;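 note: 0% = DMSO-only wells and 100% = 3 µM delta7-dafachronic acid wells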
# DAX1 inh-1 – DAX1 (NR0B1) inhibition, primary screen | AID 652010 | inhibition, % at 6.8 µM | actives 1.1% (n = 370,000) | HEK293T StAR-luciferase reporter, SF-1/DAX-1 repression relief;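 active = inhibition above the mean over all tested compounds plus 3 SD, cut at about 3.6% in these data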;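 note: 0% = DAX-1 cells with DMSO and 100% = cells lacking DAX-1 with DMSO; higher inhibition means more luminescence from relief of DAX-1 repression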
# DAX1 inh-2 – inhibits human nuclear receptor DAX1. P51843. HEK293 Gal4-DAX1 luciferase reporter, luminescence. inhibition, % at 6.75 µM. actives 0.99% (n = 340,000);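 active = inhibition above the mean over all tested compounds plus 3 SD, cut at about 4.2% in these data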;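 note: 0% = DAX1-transfected cells with DMSO and 100% = empty-vector control cells with DMSO; inhibition shows as a rise in luminescence from relieved DAX1 repression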
# Target sequence (P51843 207-470 limits assumed): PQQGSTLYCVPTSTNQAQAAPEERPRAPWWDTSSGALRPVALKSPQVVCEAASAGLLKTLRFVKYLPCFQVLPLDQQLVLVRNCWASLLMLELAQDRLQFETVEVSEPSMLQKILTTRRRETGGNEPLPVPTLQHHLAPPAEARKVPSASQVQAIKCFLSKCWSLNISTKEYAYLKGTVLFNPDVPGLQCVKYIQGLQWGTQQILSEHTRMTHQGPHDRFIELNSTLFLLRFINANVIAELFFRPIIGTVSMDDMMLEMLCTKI
# hcDAF12 agonist – H. contortus DAF-12 activation, primary screen. HEK293 hcDAF-12 lit1-tk-luc reporter, luminescence; 0% DMSO, 100% Δ7-dafachronic acid. activation, % at 6.8 µM. actives 1.4% (n = 370,000);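 active = activation above the mean of all tested compounds plus 3 SD, cut at about 5.5% in these data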;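 note: 100% = response to 3 µM Δ7-dafachronic acid high control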
# hgDAF-12 ag – hgDAF-12 agonism, primary luciferase screen | HEK293 GAL4-hgDAF12 UAS-luciferase reporter, agonist luminescence; normalized to butyrate control | activation, % at 6.8 µM | actives 1.8% (n = 370,000);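 active = activation above a cutoff set at the mean of all screened compounds plus 3 SD, cut at about 10% in these data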;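 note: 0% = DMSO wells and 100% = sodium butyrate wells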
# SMARCA2 act – SMARCA2 function activation, primary screen. MG213 cells, MMTV-luciferase reporter, dexamethasone, overnight. activation, % at 9.1 µM. actives 1% (n = 370,000). AID 652017; in the data active = activation above about 7.8%;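 note: 0% = vehicle wells and 100% = reference activator wells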
# An asterisk follows results filed as active; . = no result shown.
SMILES,ssDAF12 agonist,DAX1 inh-1,DAX1 inh-2,hcDAF12 agonist,hgDAF-12 ag,SMARCA2 act
Cc1ccc(NC2=C/C(=N/S(=O)(=O)c3cccs3)c3ccccc3C2=O)cc1,0.3,0.2,0.0,5.8*,6.6,-6.8
CCOC(=O)CSc1cc(=O)n(CC)c2ccccc12,-0.1,0.7,1.6,1.9,-0.9,-2.6
O=C(N/N=C/c1ccccc1Cl)c1ccc(F)cc1,-1.6,1.8,1.9,2.6,12.6*,1.9
CC(C)CC(=O)N1CCN(S(=O)(=O)c2ccc3ccccc3c2)CC1,-2.0,-1.3,-1.3,-3.1,-5.3,-5.7
CCOc1ccc(NC(=O)c2cc3ccccc3cc2O)cc1,1.2*,0.4,0.5,0.8,6.3,5.2
C/C(=N\NC(=O)c1ccccc1O)c1ccc(Br)s1,-1.1,1.1,-0.1,-0.5,10.9*,4.6
CC(C)n1cnc2c(Nc3cccc(Cl)c3)nc(NCCCO)nc21,-2.3,-1.8,-2.3,-2.6,-2.9,3.2
O=C1C(Cl)=C(NCCc2ccccc2)C(=O)N1CCc1ccccc1,-0.8,0.4,1.1,-1.4,1.8,7.9*
Cc1ccc(-c2cc(C(=O)NC3CCCC3)no2)cc1,-0.1,2.7,0.7,2.5,12.8*,3.7
CCCCCc1nnc(NC(=O)C2COc3ccccc3O2)s1 (centres undefined),-0.6,1.9,-0.1,5.6*,4.3,3.1
CCOC(=O)C1CCCCN1C(=O)c1ccc2nc(Cc3ccc(OC)cc3)oc2c1 (centres undefined),-1.0,-0.2,0.9,-3.4,-1.9,-2.5
O=C(Nc1sc2c(c1C(=O)O)CCCCC2)c1cccs1,1.0*,2.5,2.5,4.5,10.3,0.8
CC1CC1C(=O)Nc1nc2ccc(S(C)(=O)=O)cc2s1 (centres undefined),-1.4,-0.3,-1.8,-0.7,0.7,-1.9
Cc1ccc2sc(-c3ccc(NC(=O)c4cc(-n5cnnc5)ccc4Cl)cc3)nc2c1,-1.2,2.0,0.9,0.7,11.3*,-1.1
COCCn1c(SCC(=O)Nc2ccccc2OC)nc2c([nH]c3ccccc32)c1=O,-0.3,-2.5,-0.7,4.2,0.4,-1.8
CN(C)c1ccc(P(=O)(OCc2ccccc2)C(O)c2ccc(Cl)cc2)cc1 (centres undefined),-0.9,0.5,0.1,-0.3,-0.9,-0.8
Clc1ccccc1C1CC(c2ccccc2)=Nc2ccccc2N1 (centres undefined),-0.6,1.1,4.8*,1.6,7.8,0.9
COc1ccc(OC)c(C2CC(=O)OC3=C2C(=O)CC(C)(C)C3)c1 (centres undefined),-1.1,-0.3,0.8,-0.6,0.3,-0.2
COc1ccc(N2CCN(C(=O)c3ccc(CSc4ccccc4)cc3)CC2)cc1,-0.8,0.3,-1.4,1.0,-2.0,-4.5
COc1ccc(CNC(=S)Nc2cccc(Cl)c2)cc1,-0.9,-0.8,.,0.1,1.4,-5.9
Clc1ccc(-c2csc(N3CCOCC3)n2)cc1,-0.7,1.7,0.8,1.4,10.2,2.9
CC(=O)c1cccc(NC(=O)c2sc3nc4n(c(=O)c3c2C)CCCCC4)c1,-1.4,0.4,-1.7,-0.5,-2.1,-0.9
CCOC(=O)/C(C#N)=C\C1=C(N2CCCC2)CC(C)(C)OC1,-1.0,-0.5,-0.8,-0.7,-1.7,-1.7
COCCN(CC1CCCN(C2Cc3ccccc3C2)C1)C(=O)CCC(N)=O (centres undefined),-1.0,-0.4,-0.7,-0.9,0.8,-0.8
Cc1cccc[n+]1CCCCCCCCCC[n+]1ccccc1C,-1.9,-1.2,-1.4,-2.3,-6.0,-5.0
COc1ccccc1CNC(=O)c1ccc(NC2=NC3CS(=O)(=O)CC3S2)cc1 (centres undefined),-1.4,0.3,-0.1,0.8,10.5*,-1.7
Clc1ccc(OCc2noc(-c3ccsc3)n2)c(Cl)c1,-0.5,2.3,8.3*,1.6,10.6*,6.8
Cc1cccc(-c2c3c(=O)n(C)c(=O)n(C)c3cn2-c2ccccc2O)c1,-1.0,0.3,-1.1,-1.6,2.2,0.1
O=C(COC(=O)c1ccc(Cl)c(Cl)c1)Nc1cccnc1Cl,-1.1,-0.1,1.0,-1.5,-0.6,-3.4
Cc1c(C#N)c2ncnc(N)c2n1-c1ccccc1,-1.2,0.9,-0.3,-1.6,1.0,2.5
